Results published in ChEMBL document CHEMBL3988442, “University of Dundee, Small-Polar-MMV Screening Library” (2021).

The compounds below were run against AMP-activated protein kinase, AMPK (Homo sapiens) (UniProt P54646+O43741+P54619+Q9UGJ0+Q9Y478+Q13131+Q9UGI9) (assay: AMP-dependent Kinase enzyme assay. An in vitro enzyme assay that detects ADP turnover that is directly proportional to AMPK activity. This uses naive AMPK that is activated during the assay with MK-8722). Settings: 30 µM.
Format: functional
Set-up: scale not given: direction of the effect not stated beside the values
COc1cccc(C(=O)N2CCN(C(=O)CCCc3cn[nH]c3)CC2)c1 showed a Percent Effect of -1.35%.
O=C(c1cc(C2CC2)nc2onc(-c3ccccc3)c12)N1CC(O)C1 was tested, and the Percent Effect was 2.65%.
Work on CC(C)n1cnnc1SCCN(C)c1ccccc1 yielded a Percent Effect of 8.44%.
O=C(c1cnco1)N1CCC(Cc2cccc3ncccc23)CC1 showed a Percent Effect of 5.42%.
For O=C(c1ccc(-n2cnnc2)cc1Cl)N1CCCC2(CCNC2)C1 (centres undefined), the Percent Effect was 0.724%.
Work on CCNC(=O)c1ccc(NC(=O)N(C)Cc2cc(C)on2)cc1 yielded a Percent Effect of 16.8%.
Cc1cc(CN2CCC(c3cc(Cc4ccccc4)n[nH]3)CC2)[nH]n1 showed a Percent Effect of -6.49%.
With CC(C)N(C)S(=O)(=O)c1ccc2c(c1)CCN(C(=O)c1cnccn1)C2 the Percent Effect was 0.361%.
CCN1CCN(C(=O)C2CCOC2)c2ccccc21 (centres undefined) was tested, and the Percent Effect was -4.37%.
Cc1cnn(C2CN(CCOc3cccc(C#N)c3)C2)c1 showed a Percent Effect of 3.61%.
With Cc1nnc(CN(C)CC(=O)N2CCCC(C)CC2)n1C (centres undefined) the Percent Effect was 0.221%.
In the case of CN(C)c1cccc(C(=O)Nc2cnn(Cc3ccncc3)c2)c1, the Percent Effect is reported as -4.34%.
CO[C@H]1CN(Cc2c(C)ccc3ncccc23)CC[C@H]1N was tested, and the Percent Effect was 1.31%.
With CC(C)(C)NC(=O)CN1CCNCC1 the Percent Effect was 1.56%.
CC(C)(C)c1ncc2c(n1)CN(c1cc(NCCO)nc(N)n1)C2 was tested, and the Percent Effect was -194%.
COCCN1CCN(Cc2coc(-c3ccccc3Cl)n2)CC1 was tested, and the Percent Effect was -1.56%.
CSc1ccccc1NC(=O)c1ccc(N2CCOCC2)nn1 gave a Percent Effect of -1.6%.
Cc1cc(C)n(C2CN(CCC(=O)NCCc3ccccc3)C2)n1 showed a Percent Effect of 2.98%.
O=C(C1CCOC1)N1CCN(CC2CC2)c2ccccc21 (centres undefined) showed a Percent Effect of 5.43%.
With O=S(=O)(NCCCn1cncn1)c1ccc2c(c1)OCCO2 the Percent Effect was 8.28%.
O=C1CCCCCN1Cc1nc(C2(c3ccc(F)cc3)CCOC2)no1 (centres undefined) was tested, and the Percent Effect was 8.29%.
O=C(c1cc(C2CC2)on1)N1C[C@H]2CC[C@](O)(c3ccc(F)cc3)[C@H]2C1 gave a Percent Effect of 12.8%.
Work on Cc1ccc(O)c(CN2CCCCC2CCN2CCOCC2)c1 (centres undefined) yielded a Percent Effect of 8.46%.
For COC(=O)CSCc1noc(-c2ccc(Cl)cc2)n1, the Percent Effect was -9.28%.
For CCN(C(=O)CN1CCCC1c1c(C)nn(C)c1OC)C1CC1 (centres undefined), the Percent Effect was 3.98%.
For Cc1nsc(C(=O)NCCc2ccccc2)n1, the Percent Effect was 3.51%.
In the case of CN(C)C[C@@H]1CN(C(=O)c2cc(-c3ccccc3)n[nH]2)C[C@@H]1CO, the Percent Effect is reported as -6.79%.
CO[C@@H]1c2ccccc2C2(CCN(C(=O)CNC(=O)C(C)C)CC2)[C@H]1O gave a Percent Effect of 13.3%.
O=C1NCCN(C(=O)CN2CCOC2=O)C1c1cccc(F)c1 (centres undefined) showed a Percent Effect of -8.21%.
Cc1ncn(CCNC(=O)Nc2ccccc2)c(=O)c1C gave a Percent Effect of -8.41%.
Compound CC(=O)NCCCNC(=O)N1CCN(c2cc(F)ccc2F)CC1 has a Percent Effect of 6.39%.
CN(CC(=O)NC(C)(C)C)Cc1cccc2c1OCCO2 gave a Percent Effect of -9.42%.
Work on COc1cccc(S(=O)(=O)N2CCOC(C)(C(N)=O)C2)c1 (centres undefined) yielded a Percent Effect of 22.4%.
CC(C)COc1cncc(N2CCCN(CC(F)(F)F)CC2)n1 gave a Percent Effect of 3.81%.
In the case of CC(C#N)NS(=O)(=O)c1cccc(C(C)C)c1 (centres undefined), the Percent Effect is reported as 0.482%.
Cc1ccc(C)c(CC(=O)NC2CCC(N3C(=O)CCC3=O)CC2)c1 (centres undefined) gave a Percent Effect of -3.29%.
Compound CN(CCOc1ccc(C#N)cc1)CC1CCS(=O)(=O)C1 (centres undefined) has a Percent Effect of 7.94%.
With CN(Cc1n[nH]c2c1CCCCC2)C(=O)c1cc(-c2cccn2C)n[nH]1 the Percent Effect was 12.8%.
For CC(C)(C)C(=O)N1CCC(c2cnc(-c3cn[nH]c3)cn2)CC1, the Percent Effect was 1.14%.
